Measured values published in PubChem BioAssay (Tox21).
Values joined by “and” are separate entries in the source; they are usually repeats but may differ in a detail not shown here. Equal values may be shown once. Records with an inconclusive call do not appear. A call without a number means that no potency is given here. A structure can be active in one record and inactive in another. Active and inactive are the calls of the source. Unless noted, calls come from the whole dose curve; as a rule, active = well fitted curve in the direction sought with a large enough effect in the repeat runs; inconclusive = weak or mixed curves; inactive = no such curve, though single readings can be large; an effect the other way counts as inactive or inconclusive.

Experiments:
[1] = molecular target: Acetylcholinesterase (Homo sapiens) (UniProt P22303); assay: Acetylcholinesterase (AChE) small molecule antagonists: fluorescence cell-based qHTS assay (AID 1347398; calls by dose curve; note: nearly all actives have a fitted effect of over 50% in size; note: potency is the fitted concentration of half-maximal effect); settings: Potency: AChE activity
In short: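 Human SH-SY5Y cells were plated overnight at 37 C, exposed to compound for 30 min at 37 C, 5% CO2, then given acetylthiocholine plus Thiolite Green for 40 min at room temperature; thiocholine fluorescence (Ex/Em 490/520 nm) reports endogenous AChE activity.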

[2] = molecular target: Acetylcholinesterase (Homo sapiens) (UniProt P22303); assay: Acetylcholinesterase (AChE) small molecule antagonists: enzyme-based qHTS assay with human liver microsomes (AID 1347399; calls by dose curve; note: nearly all actives have a fitted effect of over 60% in size); settings: Potency: qHTS inhibition
In short: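 Recombinant human AChE (50 mU/mL in the enzyme mix) and human liver microsomes (0.25 mg/mL final) were preincubated with compound and NADPH (0.25 mg/mL final) for 30 min at 37 C. Acetylthiocholine/DTNB was then added; thiocholine was read colorimetrically after 10 min at room temperature.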

[3] = molecular target: Cytochrome P450 2D6 (Homo sapiens) (UniProt P10635); assay: Cytochrome P450 Family 2 Subfamily D Member 6 (CYP2D6) small molecule antagonists: luciferase reporter qHTS assay (AID 1671196); note: nearly all actives have a fitted effect of over 50% in size; note: potency is the fitted concentration of half-maximal effect
In short: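 Inhibition of CYP2D6 was gauged by loss of luminescence, since light produced tracks the luciferin generated from a proluciferin substrate. A 10 min room-temperature preincubation preceded 1 h NADPH-supported turnover.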

[4] = molecular target: Cytochrome P450 2C19 (Homo sapiens) (UniProt P33261); assay: Cytochrome P450 Family 2 Subfamily C Member 19 (CYP2C19) small molecule antagonists: luciferase reporter qHTS assay (AID 1671197); note: nearly all actives have a fitted effect of over 65% in size; note: potency is the fitted concentration of half-maximal effect
In short: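 Compounds were tested on CYP2C19 activity via proluciferin conversion to luciferin. The 37C, 1 h reaction followed NADPH addition; detection reagent stopped it.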

[5] = molecular target: Cytochrome P450 2C9 (Homo sapiens) (UniProt P11712); assay: Cytochrome P450 Family 2 Subfamily C Member 9 (CYP2C9) small molecule antagonists: luciferase reporter qHTS assay (AID 1671198); note: nearly all actives have a fitted effect of over 50% in size; note: potency is the fitted concentration of half-maximal effect
In short: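 CYP2C9 activity was measured with a P450-Glo proluciferin substrate. Enzyme–substrate mix was held with compound for 10 min at room temperature, then NADPH regeneration solution was added for 1 h at 37C. Luciferin product was read as luminescence.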

[6] = molecular target: Cytochrome P450 1A2 (Homo sapiens) (UniProt P05177); assay: Cytochrome P450 Family 1 Subfamily A Member 2 (CYP1A2) small molecule antagonists: luciferase reporter qHTS assay (AID 1671199); note: nearly all actives have a fitted effect of over 50% in size; note: potency is the fitted concentration of half-maximal effect
In short: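 Signal from luciferin formed by CYP1A2 from a proluciferin substrate is read as luminescence, expressed in relative luminescence units. Compounds sit with enzyme 10 min, NADPH-driven reaction runs 1 h, all at room temperature.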

[7] = molecular target: Voltage-gated inwardly rectifying potassium channel KCNH2 (Homo sapiens) (UniProt Q12809); assay: Human Ether-a-go-go-Related Gene (hERG) channel small molecule antagonists: fluorescence cell-based qHTS assay (AID 1671200); note: nearly all actives have a fitted effect of over 50% in size; note: potency is the fitted concentration of half-maximal effect
In short: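 Channel function was assessed by thallium flux. Cells seeded the previous day and kept at 37 C took up FluxOR II dye over 1 h in the dark at room temperature, then sat another 10 min before stimulation.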

[8] = molecular target: Cytochrome P450 3A4 (Homo sapiens) (UniProt P08684); assay: Cytochrome P450 Family 3 Subfamily A Member 4 (CYP3A4) small molecule antagonists: luciferase reporter qHTS assay (AID 1671201); note: nearly all actives have a fitted effect of over 50% in size; note: potency is the fitted concentration of half-maximal effect
In short: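 Compounds in DMSO were pin-transferred onto CYP3A4 enzyme-substrate mix and held 10 min at room temperature. NADPH regenerating solution started the reaction for 1 h; luciferin detection reagent stopped it, and luminescence was read after 20 min.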

Chain of Cytochrome P450 2C9 (Homo sapiens) (P11712 whole entry, looked up): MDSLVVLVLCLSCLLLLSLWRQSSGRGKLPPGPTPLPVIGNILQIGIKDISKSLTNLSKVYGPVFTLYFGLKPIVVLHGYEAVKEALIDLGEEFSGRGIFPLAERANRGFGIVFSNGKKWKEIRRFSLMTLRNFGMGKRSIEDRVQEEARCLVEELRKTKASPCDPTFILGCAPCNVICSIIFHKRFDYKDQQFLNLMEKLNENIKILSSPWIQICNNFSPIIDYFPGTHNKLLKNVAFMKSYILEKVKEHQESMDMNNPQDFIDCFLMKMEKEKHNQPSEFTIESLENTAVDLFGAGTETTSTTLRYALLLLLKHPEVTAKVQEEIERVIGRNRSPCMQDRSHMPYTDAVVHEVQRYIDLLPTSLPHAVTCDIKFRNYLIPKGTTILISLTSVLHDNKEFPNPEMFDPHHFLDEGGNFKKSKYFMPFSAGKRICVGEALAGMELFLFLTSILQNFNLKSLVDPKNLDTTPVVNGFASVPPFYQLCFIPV
Chain of Cytochrome P450 1A2 (Homo sapiens) (P05177 whole entry, looked up): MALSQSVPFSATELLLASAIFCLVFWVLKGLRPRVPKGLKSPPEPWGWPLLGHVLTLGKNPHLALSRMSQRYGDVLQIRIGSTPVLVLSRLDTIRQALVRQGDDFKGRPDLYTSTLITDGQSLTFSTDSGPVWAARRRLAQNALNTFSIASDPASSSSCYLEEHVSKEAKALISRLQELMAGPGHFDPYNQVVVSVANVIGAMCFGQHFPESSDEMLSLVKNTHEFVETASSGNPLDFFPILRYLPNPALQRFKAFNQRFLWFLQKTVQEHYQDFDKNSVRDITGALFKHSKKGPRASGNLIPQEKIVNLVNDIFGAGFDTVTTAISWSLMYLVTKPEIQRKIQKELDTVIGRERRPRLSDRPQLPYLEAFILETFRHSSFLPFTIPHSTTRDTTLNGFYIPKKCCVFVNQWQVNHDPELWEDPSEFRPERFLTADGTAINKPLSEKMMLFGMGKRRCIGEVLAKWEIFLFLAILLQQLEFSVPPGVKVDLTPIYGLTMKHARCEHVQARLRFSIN
Chain of Acetylcholinesterase (Homo sapiens) (P22303 whole entry, looked up): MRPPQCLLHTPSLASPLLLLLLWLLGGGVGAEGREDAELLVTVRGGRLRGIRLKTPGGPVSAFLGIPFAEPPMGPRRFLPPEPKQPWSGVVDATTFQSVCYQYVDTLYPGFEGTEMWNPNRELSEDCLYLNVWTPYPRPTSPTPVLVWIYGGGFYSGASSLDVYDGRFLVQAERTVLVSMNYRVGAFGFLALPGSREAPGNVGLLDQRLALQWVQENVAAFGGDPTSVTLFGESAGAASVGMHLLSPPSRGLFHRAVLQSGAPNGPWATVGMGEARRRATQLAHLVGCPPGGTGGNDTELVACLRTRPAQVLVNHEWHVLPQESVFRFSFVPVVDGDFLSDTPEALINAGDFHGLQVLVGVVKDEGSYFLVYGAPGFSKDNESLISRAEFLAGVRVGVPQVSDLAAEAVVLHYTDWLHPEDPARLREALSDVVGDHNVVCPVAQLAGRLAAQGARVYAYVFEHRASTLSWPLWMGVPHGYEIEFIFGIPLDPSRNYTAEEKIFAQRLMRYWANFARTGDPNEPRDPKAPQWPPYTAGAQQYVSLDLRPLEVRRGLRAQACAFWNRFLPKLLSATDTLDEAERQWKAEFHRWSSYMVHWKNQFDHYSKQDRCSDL
Chain of Cytochrome P450 2C19 (Homo sapiens) (P33261 whole entry, looked up): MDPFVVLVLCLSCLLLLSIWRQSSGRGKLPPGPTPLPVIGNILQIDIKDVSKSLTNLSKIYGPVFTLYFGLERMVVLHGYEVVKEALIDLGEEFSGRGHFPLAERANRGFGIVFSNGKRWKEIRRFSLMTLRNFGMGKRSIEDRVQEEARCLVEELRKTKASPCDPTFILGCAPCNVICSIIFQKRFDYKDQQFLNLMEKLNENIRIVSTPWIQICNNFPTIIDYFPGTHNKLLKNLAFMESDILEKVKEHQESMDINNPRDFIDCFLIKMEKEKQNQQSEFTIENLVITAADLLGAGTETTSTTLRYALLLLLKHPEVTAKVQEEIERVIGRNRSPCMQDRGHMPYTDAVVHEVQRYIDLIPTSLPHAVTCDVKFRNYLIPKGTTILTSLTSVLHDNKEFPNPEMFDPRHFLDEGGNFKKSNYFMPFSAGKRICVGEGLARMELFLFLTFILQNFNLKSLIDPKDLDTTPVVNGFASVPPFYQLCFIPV
Chain of Voltage-gated inwardly rectifying potassium channel KCNH2 (Homo sapiens) (Q12809 whole entry, looked up): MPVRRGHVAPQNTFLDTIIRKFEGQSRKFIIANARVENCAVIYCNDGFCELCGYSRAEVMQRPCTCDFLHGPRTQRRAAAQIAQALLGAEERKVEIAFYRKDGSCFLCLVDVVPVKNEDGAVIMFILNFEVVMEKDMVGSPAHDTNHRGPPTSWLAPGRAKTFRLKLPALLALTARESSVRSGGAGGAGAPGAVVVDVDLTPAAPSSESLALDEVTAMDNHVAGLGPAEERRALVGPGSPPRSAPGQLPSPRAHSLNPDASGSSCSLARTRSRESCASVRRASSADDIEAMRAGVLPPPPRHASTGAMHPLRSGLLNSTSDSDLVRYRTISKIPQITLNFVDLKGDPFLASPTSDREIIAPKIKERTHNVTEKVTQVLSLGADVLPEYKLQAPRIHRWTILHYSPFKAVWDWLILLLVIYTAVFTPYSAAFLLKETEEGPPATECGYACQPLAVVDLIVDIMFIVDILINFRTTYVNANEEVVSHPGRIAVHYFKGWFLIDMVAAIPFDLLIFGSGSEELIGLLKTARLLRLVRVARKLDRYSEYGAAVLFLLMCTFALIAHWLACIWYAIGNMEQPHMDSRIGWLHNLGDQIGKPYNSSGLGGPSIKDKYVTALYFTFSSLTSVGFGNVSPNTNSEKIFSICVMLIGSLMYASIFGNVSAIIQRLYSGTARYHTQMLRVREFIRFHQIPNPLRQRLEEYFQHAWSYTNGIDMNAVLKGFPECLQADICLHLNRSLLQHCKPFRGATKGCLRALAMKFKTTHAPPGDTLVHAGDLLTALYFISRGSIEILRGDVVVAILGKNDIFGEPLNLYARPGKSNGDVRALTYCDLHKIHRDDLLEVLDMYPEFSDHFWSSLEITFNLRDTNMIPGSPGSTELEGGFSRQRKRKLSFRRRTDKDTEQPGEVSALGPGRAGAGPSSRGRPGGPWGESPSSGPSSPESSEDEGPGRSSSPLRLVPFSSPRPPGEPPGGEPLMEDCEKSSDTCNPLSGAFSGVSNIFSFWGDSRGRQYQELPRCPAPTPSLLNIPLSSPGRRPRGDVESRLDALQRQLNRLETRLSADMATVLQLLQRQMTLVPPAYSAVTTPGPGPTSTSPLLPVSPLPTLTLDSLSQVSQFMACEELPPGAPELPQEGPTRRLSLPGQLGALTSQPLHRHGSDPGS
Chain of Cytochrome P450 2D6 (Homo sapiens) (P10635 whole entry, looked up): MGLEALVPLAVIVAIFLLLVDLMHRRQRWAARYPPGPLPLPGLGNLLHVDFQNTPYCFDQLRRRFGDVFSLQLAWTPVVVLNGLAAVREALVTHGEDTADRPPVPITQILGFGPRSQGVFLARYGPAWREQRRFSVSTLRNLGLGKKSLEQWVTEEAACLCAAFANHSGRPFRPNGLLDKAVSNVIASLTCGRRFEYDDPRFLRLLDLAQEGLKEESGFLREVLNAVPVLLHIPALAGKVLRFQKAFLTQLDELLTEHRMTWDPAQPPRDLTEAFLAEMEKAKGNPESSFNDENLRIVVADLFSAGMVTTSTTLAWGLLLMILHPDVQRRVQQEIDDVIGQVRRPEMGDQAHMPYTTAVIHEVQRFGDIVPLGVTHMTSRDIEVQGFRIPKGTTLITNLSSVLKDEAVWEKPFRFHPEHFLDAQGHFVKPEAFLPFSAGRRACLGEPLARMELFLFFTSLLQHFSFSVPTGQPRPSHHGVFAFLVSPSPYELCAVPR
Chain of Cytochrome P450 3A4 (Homo sapiens) (P08684 whole entry, looked up): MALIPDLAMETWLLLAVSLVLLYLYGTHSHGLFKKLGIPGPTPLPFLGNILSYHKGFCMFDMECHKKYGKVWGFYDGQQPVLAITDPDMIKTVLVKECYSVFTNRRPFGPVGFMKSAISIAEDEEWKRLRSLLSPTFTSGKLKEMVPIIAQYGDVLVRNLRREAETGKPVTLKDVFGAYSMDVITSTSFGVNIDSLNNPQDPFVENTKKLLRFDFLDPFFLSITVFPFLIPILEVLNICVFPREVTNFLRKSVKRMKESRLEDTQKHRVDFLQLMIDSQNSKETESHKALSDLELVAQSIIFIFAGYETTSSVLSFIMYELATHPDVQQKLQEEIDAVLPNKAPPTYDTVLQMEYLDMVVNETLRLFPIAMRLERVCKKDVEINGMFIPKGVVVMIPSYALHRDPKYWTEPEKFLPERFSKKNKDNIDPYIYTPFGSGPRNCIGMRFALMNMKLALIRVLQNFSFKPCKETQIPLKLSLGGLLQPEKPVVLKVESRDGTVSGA

Row | Structure (SMILES) | Potency [1] | Potency [2] | Potency [3] | Potency [4] | Potency [5] | Potency [6] | Potency [7] | Potency [8]
1 | Oc1ccc([C@H]2CNCc3c2ccc(O)c3O)cc1O | 30.9 µM (active) | inactive | 34.7 µM (active) | 38.9 µM (active) | 13.8 µM (active) | inactive | inactive | inactive
2 | Cc1nn(-c2cc(NS(C)(=O)=O)c(Cl)cc2Cl)c(=O)n1C(F)F | inactive | inactive | inactive | inactive | 39.9 µM (active) | – | inactive | inactive
3 | CCCCC(CC)COC(=O)OOC(C)(C)C (stereo not drawn) | inactive | inactive | inactive | inactive | inactive | – | inactive | inactive
4 | Cc1cc2c3c(c1)C(c1ccccc1)=N[C@@H](NC(=O)c1ccncc1)C(=O)N3CC2 | inactive | inactive | 39.9 µM (active) | 25.2 µM (active) | 31.7 µM (active) | – | – | 1.12 µM (active)
5 | c1ccc(N=NNc2ccccc2)cc1 | inactive | inactive | 65.4 µM (active) and 63.3 µM (active) | 23.2 µM (active) and 50.2 µM (active) | 26 µM (active) and 31.7 µM (active) | 13.1 µM (active) and 15.9 µM (active) | – | 26 µM (active)
6 | CCC1(CC)C(=O)N=C(O)NC1=O | inactive | inactive | inactive | inactive | inactive | inactive | inactive | inactive
7 | O=C(NC(=O)c1ccccc1Cl)Nc1ccc(OC(F)(F)F)cc1 | inactive | inactive | inactive | inactive | inactive | – | inactive | inactive
8 | Brc1ccc(Oc2ccc(Br)cc2Br)c(Br)c1 | inactive | inactive | inactive | 0.142 µM (active) | 12.6 µM (active) | 12.6 µM (active) | inactive | inactive
9 | CCCCCCCCCCCCCCn1cc[n+](C)c1 | 20.1 µM (active) and 31.4 µM (active) and inactive | inactive | 1.13 µM (active) and 1.25 µM (active) | 40 µM (active) and 78.8 µM (active) | 11.3 µM (active) | 40 µM (active) and 62.6 µM (active) | 3.9 µM (active) and 6.84 µM (active) and inactive | 40 µM (active)
10 | Cc1cnc2c(C(=O)O)c(Cl)ccc2c1 | inactive | inactive | inactive | inactive | inactive | – | inactive | inactive
11 | FC(F)C(F)(F)OCC(Cn1cncn1)c1ccc(Cl)cc1Cl (stereo not drawn) | inactive | inactive | 11.2 µM (active) | 0.0199 µM (active) | 1.77 µM (active) | 7.06 µM (active) | inactive | 0.223 µM (active)
12 | COP(=S)(OC)Oc1ccc([N+](=O)[O-])c(C)c1 | 50.2 µM (active) | inactive | 25.2 µM (active) | 0.399 µM (active) | 7.1 µM (active) | 1.12 µM (active) | inactive | 7.1 µM (active)
13 | ClSC(Cl)(Cl)Cl | inactive | inactive | 10.1 µM (active) | inactive | 31.8 µM (active) | – | inactive | inactive
14 | S=C=Nc1ccccc1 | inactive | inactive | 73.3 µM (active) | 36.7 µM (active) | 65.3 µM (active) | 32.7 µM (active) | inactive | 32.7 µM (active)
15 | N#Cc1sc2c(=O)c3ccccc3c(=O)c=2sc1C#N | 63.3 µM (active) | inactive | 35.6 µM (active) | 3.99 µM (active) | 3.17 µM (active) | 31.7 µM (active) | 21.9 µM (active) | 17.8 µM (active)
16 | CC(Cc1ccc2c(c1)OCO2)NO (stereo not drawn) | inactive | inactive | 38.6 µM (active) | 48.6 µM (active) | – | 6.11 µM (active) | inactive | –
17 | CN1C2CCC(C)(C)C1CC(OC(=O)C(O)(c1cccs1)c1cccs1)C2 (stereo not drawn) | inactive | inactive | 15.5 µM (active) | inactive | inactive | inactive | – | 0.219 µM (active)
18 | CN=C=O | inactive | inactive | 57.2 µM (active) | inactive | inactive | 36.1 µM (active) | inactive | inactive
